Assay outcomes: PubChem, The Scripps Research Institute Molecular Screening Center
hgDAF12 agonist = agonists of H. glycines DAF-12 nuclear receptor; HEK293 GAL4-hgDAF12 UAS-luciferase reporter, agonist luminescence; normalized to butyrate control; activation, % at 6.8 µM; 370,000 compounds, 1.8% hits;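 active = activation above a cutoff set at the mean of all screened compounds plus 3 SD, cut at about 10% in these data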
DAX1 inh-1 = inhibitors of DAX1 repression of SF-1 activated StAR promoter | 370,000 compounds, 1.1% hits | inhibition, % at 6.8 µM | HEK293T StAR-luciferase reporter, SF-1/DAX-1 repression relief;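 active = inhibition above the mean over all tested compounds plus 3 SD, cut at about 3.6% in these data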;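 also: higher inhibition means more luminescence from relief of DAX-1 repression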
hcDAF12 agonist = H. contortus DAF-12 activation, primary screen. HEK293 hcDAF-12 lit1-tk-luc reporter, luminescence; 0% DMSO, 100% Δ7-dafachronic acid. activation, % at 6.8 µM. 370,000 compounds, 1.4% hits. AID 652067;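 active = activation above the mean of all tested compounds plus 3 SD, cut at about 5.5% in these data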
ssDAF12 agonist = activates DAF-12 receptor from parasite S. stercoralis; HEK293 ssDAF-12/GRIP1 lit1-tk-luc reporter, luminescence; % of 3 µM dafachronic acid response; activation, % at 6.8 µM; 370,000 compounds, 1% hits; AID 652126;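 active = activation above the mean over all tested compounds plus 3 SD, cut at about 0.9% in these data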
DAX1 inh-2 = inhibits human nuclear receptor DAX1; 340,000 compounds, 0.99% hits; P51843; HEK293 Gal4-DAX1 luciferase reporter, luminescence; AID 504766; inhibition, % at 6.75 µM;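 active = inhibition above the mean over all tested compounds plus 3 SD, cut at about 4.2% in these data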;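 also: inhibition shows as a rise in luminescence from relieved DAX1 repression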
Target sequence (P51843 207-470 limits assumed): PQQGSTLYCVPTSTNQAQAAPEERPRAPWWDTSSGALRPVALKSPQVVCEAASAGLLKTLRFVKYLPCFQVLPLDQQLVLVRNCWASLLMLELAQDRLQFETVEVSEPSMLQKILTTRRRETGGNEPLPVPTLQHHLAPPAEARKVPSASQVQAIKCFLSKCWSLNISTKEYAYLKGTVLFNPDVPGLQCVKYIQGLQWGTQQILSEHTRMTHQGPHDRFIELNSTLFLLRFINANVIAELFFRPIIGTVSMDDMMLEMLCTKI
Of the large screens only hits and unclear results are named; the others gave an inactive call. Only some compounds are listed: those with a hit (about 4.1% of all), similar ones and a draw of the others.

CCOC(=O)Nc1ccc2nc(N3CCCCCC3)sc2c1	hgDAF12 agonist 11
O=C(NCCc1ccccc1)OCc1cn(Cc2ccc(F)c(F)c2)nn1	none (no result: DAX1 inh-2)
Cc1cc2nc3ccc(N(C)C)cc3nc2cc1N	DAX1 inh-1 4.4, hcDAF12 agonist 6.3, ssDAF12 agonist 1.1
O=C(Nc1ccc(C(O)(C(F)(F)F)C(F)(F)F)cc1)c1ccc(Cl)c([N+](=O)[O-])c1	none
Nc1nonc1N/N=C/c1c(O)ccc2ccccc12	none
O=C(CN1CCCC1)Nc1nc(-c2ccc3c(c2)CCN3C(=O)c2ccccc2F)cs1	none (no result: hgDAF12 agonist, DAX1 inh-1, hcDAF12 agonist, ssDAF12 agonist)
O=C(NCCc1ccccc1)Nc1ccc(Cl)cc1	hgDAF12 agonist 13
Cc1cc(C(=O)NCC2CCCO2)sc1C (centres undefined)	none
COC(=O)[C@]12C[C@H](CC(=O)N3CCN(C(=O)c4ccco4)CC3)C(=O)N(Cc3ccco3)C1=C[C@H](COCc1ccccc1)O[C@@H]2C	none (no result: DAX1 inh-2)
CCOC(=O)c1[nH]c(=O)[nH]c1CSCCO	none
NC(Cc1ccc(O)cc1)C(=O)NN=Cc1ccccc1O (centres undefined)	none (no result: DAX1 inh-2)
CCCC[C@H](C(=O)N(C)c1ccccc1)[C@@H](O)c1ccc(C(C)=O)cc1	none (no result: DAX1 inh-2)
COc1ccc(N2CCN(CCCNC(=S)Nc3c(C)cccc3C)CC2)cc1	DAX1 inh-2 5.6
O=C(NCc1ccc2c(c1)OCO2)OCc1ccccc1	DAX1 inh-1 4.0 (no result: DAX1 inh-2)
Cc1c(C(=O)NC2CCCc3ccccc32)oc2ccc(S(=O)(=O)N3CCOCC3)cc12 (centres undefined)	DAX1 inh-2 5.8
c1ccc(-c2ccc(-c3ccncn3)cc2)cc1	hgDAF12 agonist 11.9
CCn1c(=O)c(C(=O)Nc2ccccc2F)c(O)c2ccccc21	hcDAF12 agonist 6.2
CC(NC(=O)c1c(O)c2ccccc2n(C)c1=O)c1ccccc1 (centres undefined)	hcDAF12 agonist 6.0
CC1(C)CC2CC(C)(CN2C(=O)c2ccc([N+](=O)[O-])cc2[N+](=O)[O-])C1 (centres undefined)	DAX1 inh-2 6.7
Cc1ccc(Cc2c(-c3cccc(Cl)c3)nc3ccc(Br)cn23)cc1	hgDAF12 agonist 10.8 (no result: DAX1 inh-2)
CC(C)C[C@@H]1COc2cccc(NCCO)c2S(=O)(=O)N1	none (no result: DAX1 inh-2)
Cc1ccccc1NC(=S)NCCc1c[nH]c2ccccc12	hcDAF12 agonist 6.0
CCn1c(=O)c(-c2cc(=O)[nH][nH]2)c(O)c2ccccc21	none
Cc1ccccc1-c1ccc2c(c1)[C@@H]1C[C@H]3[C@@H](CN1CC2)[C@H](C)ON3C	none (no result: DAX1 inh-2)
CCOC(=O)[C@]12CCCC3=C1N(CCC3)C(=O)[C@@H](CC(=O)NCc1cccc(C(F)(F)F)c1)C2	none (no result: DAX1 inh-2)
Cc1ccc2c(c1)c1c3n2CCN(CC#N)C3CCC1 (centres undefined)	DAX1 inh-2 6.5
CC1=NN(c2nc(-c3ccccc3)cs2)C(=O)C1N=Nc1ccccc1 (centres undefined)	none
COc1cccc(-c2nc(N3CC(C)CC(C)C3)c3ccccc3n2)c1O (centres undefined)	hcDAF12 agonist 5.9
C#CCNC(=O)C[C@@H]1C(=O)N(Cc2ccc(OC)cc2)C2=CCN(C(=O)OC(C)(C)C)C[C@]21C(=O)OCC	none (no result: DAX1 inh-2)
COC(=O)[C@]12C[C@H](CC(=O)NCC34CC5CC(CC(C5)C3)C4)C(=O)N(Cc3ccco3)C1=C[C@H](C(C)C)O[C@@H]2C1CC1	none (no result: DAX1 inh-2)
NNC(=O)c1ccc(Cn2cc(Br)cn2)cc1	none
CCc1nnc(NC(=S)Nc2ccccc2)s1	hgDAF12 agonist 12
COc1nc(C)nc2c1sc1nc3c(cc12)COC(C)(C)C3	hgDAF12 agonist 13.0, DAX1 inh-1 3.9
O=C(C1CCCN(S(=O)(=O)c2cccs2)C1)N1CCN(Cc2ccccc2)CC1 (centres undefined)	none (no result: DAX1 inh-2)
O=C(COC(=O)Cn1cnc2ccccc2c1=O)Nc1cc(Cl)ccc1[N+](=O)[O-]	hcDAF12 agonist 5.6
O=S1(=O)N[C@@H](Cc2ccccc2)COc2cccc(N3CCC[C@H]3CO)c21	DAX1 inh-1 4.1 (no result: DAX1 inh-2)
CSCCCNC(=O)Cn1nc(Cc2ccncc2)c2ccccc2c1=O	none (no result: DAX1 inh-2)
Cc1ccc(C(=O)OCC(=O)Nc2cc(C(C)(C)C)no2)c(C)c1	DAX1 inh-1 3.6
COCCN(CCOC)C(=O)[C@H](CCc1ccccc1)NC(=O)[C@H]1O[C@@H](n2cnc3c(N)ncnc32)[C@H](O)[C@@H]1O	none (no result: DAX1 inh-2)
Cc1ccc2nc(CN(C)C(=O)[C@H](CCc3ccccc3)NC(=O)[C@H]3O[C@@H](n4cnc5c(N)ncnc54)[C@H](O)[C@@H]3O)[nH]c2c1	none (no result: DAX1 inh-2)
COc1ccccc1NS(=O)(=O)c1cccc(C(=O)OCC(=O)Nc2cc(C)on2)c1	none
COC(=O)[C@]12C[C@H](CC(=O)N3CCCC3)C(=O)N(CCC3=CCCCC3)C1=C[C@H](C1CCCC1)O[C@@H]2C	none (no result: DAX1 inh-2)
O=C(C1CCC(CNc2c(N3CCCCC3)c(=O)c2=O)CC1)N1CCCC1 (centres undefined)	DAX1 inh-2 5.5
Cc1ccc2nc(SCC(=O)Nc3ccc4[nH]c(=O)[nH]c4c3)[nH]c2c1	ssDAF12 agonist 1.0
COc1ccc(S(=O)(=O)N(C)C[C@H]2Oc3ccc(NC(=O)Nc4ccc(C(F)(F)F)cc4)cc3C(=O)N([C@H](C)CO)C[C@@H]2C)cc1	none
Cc1cc(C(=O)COC(=O)C23CC4CC(CC(O)(C4)C2)C3)c(C)n1-c1c(C)n(C)n(-c2ccccc2)c1=O	none
CN(C)C(=O)C(=O)c1c(-c2ccccc2)cc2ccccn12	none
Cc1ccc(COc2ccc3c(c2)OCO3)cc1	none
COc1cccc(OCc2ccc(Cn3nc(NC(=O)NCCc4ccc(OC)c(OC)c4)c4ccccc43)cc2)c1	hcDAF12 agonist 5.8, ssDAF12 agonist 2.2 (no result: DAX1 inh-2)
CC1(C)CC(=O)C(N=Nc2cc(Cl)c(Cl)c(Cl)c2)=C(O)C1	none
OC(c1ccccc1)(c1ccccc1)C1CCN(CCCNc2ccc(C(F)(F)F)cc2)CC1	none (no result: DAX1 inh-2)
Cc1cccc(CCNC(=O)c2ccc3c(c2)ncn3C2CCCCC2)c1	none (no result: DAX1 inh-2)
O=C(Nc1ccc2ccccc2c1)c1ccc(Cl)cc1Cl	hgDAF12 agonist 10.7
O=C(Nc1ccc(F)c(Cl)c1)c1cc(C2CCCCN2C(=O)C2CC2)on1 (centres undefined)	none (no result: DAX1 inh-2)
COC(=O)[C@H](C(C)C)N(CCc1cn(Cc2ccc(C)cc2)nn1)S(=O)(=O)c1ccccc1Br	none (no result: DAX1 inh-2)
CCc1c(-c2cccc(OC)c2)ncn1CCc1ccccc1OC	none (no result: DAX1 inh-2)
CC[C@@H]1CCCCc2ccccc2[C@H](C(=O)C[C@@H](O)CC(C)=O)OC1=O	none
Cc1c(C(=O)NNc2c(Cl)cccc2Cl)n(C)oc1=O	DAX1 inh-2 6.2
O=C(Nc1ccc2oc(=O)ccc2c1)c1ccccc1[N+](=O)[O-]	none
C#CC1c2ccccc2CCN1CC=C (centres undefined)	none (no result: DAX1 inh-2)
O=C(COc1ccccc1)NCC(=O)Nc1ccncc1	hgDAF12 agonist 11
CCOc1ccc(NC(=O)CN2CCc3ccccc3C2)cc1	none
